A word on the AC50: it is the midpoint of the concentration-response curve, whichever way the signal moves.

This note sets out measurements from PubChem BioAssay (EPA / NIEHS).

Calls of active or inactive are those of the source. How the source made its calls: active means hit-call score of the fitted dose curve at least 0.9, where 1 is the maximum; inactive means score below 0.9.

Read-out in experiment [1]: Interleukin 17F (IL17F), IL17F (gene 112744)
Description: BSK_BT_xIL17F: BioMAP Diversity Plus: BT Assay for Interleukin 17F (IL17F) Biomarker Activity (AID 2284243). Conditions: primary human B cells with PBMC. In outline: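 Human B cells co-cultured with PBMC; secreted IL-17F quantified by LumineX xMAP 24 hours after chemical dosing. Activity fitted in the positive direction against DMSO negative control as baseline.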

Read-out in experiment [2]: Actin alpha 1 (ACTA1), ACTA1 (gene 58)
Description: BSK_MyoF_ACTA1: BioMAP Diversity Plus: MyoF Assay for Actin alpha 1 (ACTA1) Biomarker Activity (AID 2284244). Conditions: primary human lung fibroblasts. A digest of the protocol:
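Human lung fibroblasts (MyoF system) dosed with test chemical for 24 h; α-SMA measured by ELISA. Gain of signal fitted relative to DMSO negative control as baseline.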

Read-out in experiment [3]: Interleukin 2 (IL2), IL2 (gene 3558)
Put plainly: BSK_BT_xIL2: BioMAP Diversity Plus: BT Assay for Interleukin 2 (IL2) Biomarker Activity (AID 2284245). To be noted: primary human B cells with PBMC. A digest of the protocol: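 Human B cells co-cultured with PBMC, exposed to test chemical for 24 h. Secreted IL-2 quantified by Luminex xMAP bead immunoassay; activity fitted in the positive direction relative to DMSO vehicle baseline.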

Read-out in experiment [4]: Basic fibroblast growth factor (bFGF), FGF2 (gene 2247)
Description: BSK_MyoF_bFGF: BioMAP Diversity Plus: MyoF Assay for Basic fibroblast growth factor (bFGF) Biomarker Activity (AID 2284246). Conditions: primary human lung fibroblasts. In outline: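 Human lung fibroblasts were dosed with chemicals and bFGF was quantified by ELISA 24 h later. Activity was fitted in the gain-of-signal direction relative to DMSO as negative control and baseline. Parallel SRB total-protein staining tracked overt cytotoxicity.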

Read-out in experiment [5]: Collagen IV, COL4A1 (gene 1282)
Put plainly: BSK_MyoF_CollagenIV: BioMAP Diversity Plus: MyoF Assay for Collagen IV Biomarker Activity (AID 2284247). To be noted: primary human lung fibroblasts. A digest of the protocol: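 Primary human lung fibroblasts were exposed to test chemicals and sampled 24 h after dosing. Collagen IV levels were measured by ELISA and fitted in the positive direction against DMSO as negative control and baseline.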

Read-out in experiment [6]: Plasminogen activator inhibitor-1 (PAI1), SERPINE1 (gene 5054)
Description: BSK_MyoF_PAI1: BioMAP Diversity Plus: MyoF Assay for Plasminogen activator inhibitor-1 (PAI1) Biomarker Activity (AID 2284256).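 On outcome: PAI-1 protein level measured by ELISA in fibroblast cultures; PAI-1 read 24 h after compound addition.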 Conditions: primary human lung fibroblasts. A digest of the protocol:
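Human lung fibroblasts (MyoF system) were exposed to test chemicals for 24 h, then PAI-1 was quantified by ELISA. Activity was fitted in the positive (signal-gain) direction relative to DMSO vehicle as baseline.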

Read-out in experiment [7]: Interleukin-8 (IL8), CXCL8 (gene 3576)
Description: BSK_MyoF_IL8: BioMAP Diversity Plus: MyoF Assay for Interleukin-8 (IL8) Biomarker Activity (AID 2284261). Conditions: primary human lung fibroblasts. A digest of the protocol: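 IL-8 quantified by ELISA after 24 h compound exposure of primary human lung fibroblasts. SRB staining of parallel cultures flagged cytotoxicity; DMSO served as baseline.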

Read-out in the next experiment: Decorin, DCN (gene 1634)
Put plainly: BSK_MyoF_Decorin: BioMAP Diversity Plus: MyoF Assay for Decorin Biomarker Activity (AID 2284265). Conditions: primary human lung fibroblasts. A digest of the protocol: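 Decorin protein was quantified by ELISA 24 h after chemical addition to primary human lung fibroblasts and analysed as increase over DMSO. Cytotoxicity was tracked in parallel cultures by SRB total-protein staining read at 560 nm.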

Read-out in experiment [8]: Collagen I, COL1A1 (gene 1277)
Put plainly: BSK_hDFCGF_CollagenI: BioMAP Diversity Plus: hDFCGF Assay for Collagen I Biomarker Activity (AID 2284250). To be noted: primary human foreskin fibroblasts. In outline: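 Primary human foreskin fibroblasts (hDFCGF system) exposed to chemical for 24 h; Collagen I measured by ELISA. Activity fitted in the positive direction relative to DMSO baseline, with SRB total-protein staining in parallel cultures for overt cytotoxicity.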

Read-out in experiment [9]: Vascular cell adhesion molecule 1 (VCAM1), VCAM1 (gene 7412)
Description: BSK_BF4T_VCAM1: BioMAP Diversity Plus: BF4T Assay for Vascular cell adhesion molecule 1 (VCAM1) Biomarker Activity (AID 2284249). Conditions: primary human bronchial epithelial cells with fibroblasts. A digest of the protocol:
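Human bronchial epithelial cell and dermal fibroblast co-culture exposed 24 h. VCAM-1 measured by ELISA; parallel SRB total-protein staining for cytotoxicity. Fitted in positive direction relative to DMSO.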

Read-out in experiment [10]: Monocyte Chemoattractant Protein-1 (MCP1), CCL2 (gene 6347)
Put plainly: BSK_IMphg_MCP1: BioMAP Diversity Plus: IMphg Assay for Monocyte Chemoattractant Protein-1 (MCP1) Biomarker Activity (AID 2284253). Conditions: primary human endothelial cells with macrophages. A digest of the protocol: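 Human venular endothelial cells co-cultured with macrophages; MCP-1 measured by ELISA 24 hours post-dose and fitted against DMSO. Cytotoxicity monitored by SRB total-protein staining in parallel cultures.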

Read-out in experiment [11]: Macrophage Inflammatory Protein-1 Alpha (MIP1a), CCL3 (gene 6348)
Put plainly: BSK_IMphg_MIP1a: BioMAP Diversity Plus: IMphg Assay for Macrophage Inflammatory Protein-1 Alpha (MIP1a) Biomarker Activity (AID 2284255). To be noted: primary human endothelial cells with macrophages. A digest of the protocol: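 Co-culture of human venular endothelial cells and macrophages exposed to compounds for 24 h; MIP-1a measured by ELISA relative to DMSO. Cytotoxicity assessed in parallel cultures by sulforhodamine B total-protein staining at 560 nm.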

Read-out in a further experiment: CD69, CD69 (gene 969)
Put plainly: BSK_IMphg_CD69: BioMAP Diversity Plus: IMphg Assay for CD69 Biomarker Activity (AID 2284257). To be noted: primary human endothelial cells with macrophages. In outline:
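Human venular endothelial cells co-cultured with macrophages; CD69 quantified by ELISA 24 h after compound addition. Activity fitted in the positive direction relative to DMSO baseline; cytotoxicity tracked in parallel cultures via SRB total-protein staining.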

Read-out in experiment [12]: Eotaxin 3, CCL26 (gene 10344)
Description: BSK_BF4T_Eotaxin3: BioMAP Diversity Plus: BF4T Assay for Eotaxin 3 Biomarker Activity (AID 2284258). Conditions: primary human bronchial epithelial cells with fibroblasts. In outline:
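Co-culture of human bronchial epithelial cells and dermal fibroblasts, exposed to chemicals for 24 h versus DMSO. Eotaxin-3 quantified by ELISA; cytotoxicity checked in parallel cultures by sulforhodamine B total-protein staining.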

Read-out in experiment [13]: Monocyte Chemoattractant Protein-1 (MCP1), CCL2 (gene 6347)
Description: BSK_BF4T_MCP1: BioMAP Diversity Plus: BF4T Assay for Monocyte Chemoattractant Protein-1 (MCP1) Biomarker Activity (AID 2284259). To be noted: primary human bronchial epithelial cells with fibroblasts. A digest of the protocol:
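Co-culture of bronchial epithelial cells and dermal fibroblasts dosed with chemical; MCP-1 measured by ELISA 24 h later. Activity fitted in positive direction versus DMSO; cytotoxicity checked by SRB staining in parallel cultures.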

Read-out in experiment [14]: Intercellular Adhesion Molecule 1 (ICAM1), ICAM1 (gene 3383)
Put plainly: BSK_BF4T_ICAM1: BioMAP Diversity Plus: BF4T Assay for Intercellular Adhesion Molecule 1 (ICAM1) Biomarker Activity (AID 2284260). Conditions: primary human bronchial epithelial cells with fibroblasts. A digest of the protocol:
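Co-culture of human bronchial epithelial cells and dermal fibroblasts exposed 24 h to chemical; cell-surface ICAM-1 quantified by ELISA. Parallel SRB total-protein staining assessed cytotoxicity; activity fitted relative to DMSO.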

Read-out in another experiment: CD90, THY1 (gene 7070)
Put plainly: BSK_BF4T_CD90: BioMAP Diversity Plus: BF4T Assay for CD90 Biomarker Activity (AID 2284262). Conditions: primary human bronchial epithelial cells with fibroblasts. A digest of the protocol: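 Co-culture of human bronchial epithelial cells and dermal fibroblasts, 24 h compound exposure. Cell-surface CD90 measured by ELISA relative to DMSO; parallel SRB total-protein staining for cytotoxicity.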

Read-out in experiment [15]: Interleukin-8 (IL8), CXCL8 (gene 3576)
Put plainly: BSK_BF4T_IL8: BioMAP Diversity Plus: BF4T Assay for Interleukin-8 (IL8) Biomarker Activity (AID 2284263). To be noted: primary human bronchial epithelial cells with fibroblasts. A digest of the protocol: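 Human bronchial epithelial cells with dermal fibroblasts co-culture; IL-8 measured by ELISA 24 hours after dosing, fitted vs DMSO. Cytotoxicity tracked in parallel cultures by SRB total-protein staining.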

Read-out in experiment [16]: Interleukin-1 alpha (IL1a), IL1A (gene 3552)
Description: BSK_BF4T_IL1a: BioMAP Diversity Plus: BF4T Assay for Interleukin-1 alpha (IL1a) Biomarker Activity (AID 2284264). To be noted: primary human bronchial epithelial cells with fibroblasts. A digest of the protocol:
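Human bronchial epithelial cells co-cultured with dermal fibroblasts, dosed and read at 24 h. Secreted/surface IL-1α quantified by ELISA; gain-of-signal fitted relative to DMSO baseline. Parallel SRB total-protein staining tracked cytotoxicity.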

In the case of `CC=CC(=O)C1=C(C)C=CCC1(C)C`, the result in experiment [1], in experiment [2], in experiment [3], in [4], in experiment [5] and in experiment [6] was inactive. For the same compound, the outcome in experiment [7] is “inactive”; with Decorin, DCN (gene 1634), “inactive”.

Regarding `CC(C)CCCC(C)(C)O`, in experiment [8], the result was inactive.

Turning to `C=CC(=O)OCC(CO)(COC(=O)C=C)COC(=O)C=C`, the AC50 in experiment [1] was 1.15 µM (active); in experiment [2], 1.39 µM (active); in experiment [3], 1.27 µM (active); in experiment [4], 1.62 µM (active); in [6] it was 2.88 µM (active); in experiment [7] it was 4.24 µM (active). Further, the AC50 in the experiment with Decorin, DCN (gene 1634) was 3.97 µM (active). Further, the outcome in experiment [5] was inactive.

For the compound `CC(C)(CO)CO`, in [8], the result was inactive.

In the case of `NC(=O)c1c(Cl)cccc1Cl`, the outcome in [1], in experiment [2], in experiment [3], in experiment [4], in [5] and in experiment [7] was inactive. Also, the outcome with Decorin, DCN (gene 1634) was inactive. Further, the AC50 in experiment [6] was 4.48 µM (active).

Turning to `CCCCN(CCO)CCO`, the result in experiment [8] was inactive.

Take `O=S(=O)(O)C(F)(F)C(F)(F)OC(F)(F)C(F)(F)F`: the outcome in experiment [1], in [2], in [3], in [4], in experiment [5] and in [9] was inactive. The outcome in [8] was “inactive”; in experiment [10], “inactive”; in [11], “inactive”; in experiment [6], “inactive”; with CD69, CD69 (gene 969) it was “inactive”; in [12], “inactive”. Moreover, the outcome in experiment [13] is “inactive”; in experiment [14] it was “inactive”; in experiment [7], “inactive”; with CD90, THY1 (gene 7070), “inactive”; in experiment [15], “inactive”; in [16], “inactive”. Further, the outcome with Decorin, DCN (gene 1634) was inactive.

Take `CCCCCCCCCC(=O)OCC`: the outcome in [1], in experiment [3], in experiment [4], in [5], in [6] and in experiment [7] was inactive. Further, the result with Decorin, DCN (gene 1634) was inactive. The AC50 in experiment [2] is 26.9 µM (active).

With `Nc1ccc(N)c([N+](=O)[O-])c1`, the outcome in experiment [1], in experiment [2], in experiment [3], in experiment [4], in [5] and in [6] was inactive. Further, the outcome in experiment [7] is “inactive”; in the experiment with Decorin, DCN (gene 1634), “inactive”.

With `CCCO[Si](OCCC)(OCCC)OCCC`, the outcome in experiment [8] was inactive.

Consider `CC1=CC(C)C(C=O)C(C)C1` (stereo not given) (tested in a mixture with another compound), for which the outcome in experiment [1], in [2], in experiment [3], in [4], in experiment [5] and in experiment [6] was inactive. In addition, the outcome was “inactive” in experiment [7] and “inactive” in the experiment with Decorin, DCN (gene 1634).

Regarding `CC(=O)OCC=C(C)CCC=C(C)CCC=C(C)C`, the AC50 was 30.3 µM (active) in experiment [1] and 36.4 µM (active) in experiment [3]. Also, the outcome in [2] is “inactive”; in experiment [4], “inactive”; in experiment [5], “inactive”; in experiment [6] it was “inactive”; in experiment [7], “inactive”; in the experiment with Decorin, DCN (gene 1634), “inactive”.

Turning to `CCn1cc(C(=O)O)c(=O)c2ccc(C)nc21`, the outcome in experiment [8] was inactive.
